Only a selection was taken, and hits are over-represented in it overall.
TDP1 cell noCPT – qHTS for Inhibitors of human tyrosyl-DNA phosphodiesterase 1 (TDP1): qHTS in cells in absence of CPT | DT40 Tdp1-/- hTDP1 cells, no CPT, ATP luminescence, 48 h | 420,000 compounds, 15% hits | Potency, µM (top dose mostly 46.2 µM), for the others: at the highest dose activity change, negative = growth inhibition, hits mostly inhibitors; further: potency means the concentration at half of the fitted maximal effect; nearly all actives have a fitted effect of over 55% in size
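Growth of hTDP1-complemented DT40 Tdp1-knockout cells is measured by ATP luminescence after at least 48 hr compound exposure at 37 °C, with DMSO substituting for the 20 nM CPT used in the parallel screen.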
HT1080-NT tox – qHTS for induction of synthetic lethality in tumor cells producing 2HG: qHTS for the HT-1080-NT fibrosarcoma cell line; HT-1080-NT fibrosarcoma viability, CellTiter-Glo ATP luminescence, 48 h; Potency, µM (titrated, usually from 46.1 µM), without a hit: at the highest dose activity, negative = less viability, usual class: cytotoxic; 360,000 compounds, 1.6% hits; AID 686970, 2013;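 further: NT is the 2HG producing partner of a matched IDH1 knockdown line; potency means the concentration at half of the fitted maximal effect; 0% = DMSO-treated cells and -100% = media-only wells without cells; nearly all actives have a fitted effect of over 55% in size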
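Read-out is CellTiter-Glo luminescence after 10 minutes at room temperature, following 48 hours' compound treatment of HT-1080-NT cells (750 cells/well, RPMI, 5% FBS, 37 degrees C).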
IL-1B inflam inh – qHTS for Inhibitors of Inflammasome Signaling: IL-1-beta AlphaLISA Primary Screen. THP-1 LPS/ATP IL-1B secretion, AlphaLISA, 16 h; active compounds read low. activity change, % at 57.5 µM. 360,000 compounds, 4.7% hits; in the data active means activity change below about -50%; inconclusive means mostly about -30% to -49%
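Secreted IL-1B measured by AlphaLISA bead assay after 16 h compound exposure of THP-1 cells; compounds (final up to 57.5 uM) added 1 h before LPS (250 ng/mL) and ATP (1.25 mM) stimulation; lower signal means less secretion.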
TDP1 cell CPT – qHTS for Inhibitors of human tyrosyl-DNA phosphodiesterase 1 (TDP1): qHTS in cells in presence of CPT; chicken DT40 Tdp1-/-;hTDP1 cells + 20 nM CPT, ATP luminescence, 48 h; Potency, µM (highest dose often 46.2 µM), without a hit: at the highest dose activity change, negative = growth inhibition, usual class: inhibitors; 420,000 compounds, 12% hits; further: potency means the concentration at half of the fitted maximal effect; nearly all actives have a fitted effect of over 55% in size
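Chicken DT40 Tdp1-/- cells complemented with human TDP1, 400 cells/well, exposed to compounds plus 20 nM camptothecin for at least 48 h at 37 C; viability read as ATP content by CellTiter-Glo luminescence.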
12-LOX inh – Primary qHTS assay for inhibitors of human arachidonate 12S-lipoxygenase (ALOX12): Round 2; Potency, µM (top dose mostly 108 µM), for the others: at the top dose activity change, negative = inhibition, most hits filed as inhibitors; 580,000 compounds, 1.1% hits; purified 12hLO, xylenol orange hydroperoxide absorbance; further: potency means the concentration at half of the fitted maximal effect
Target sequence (P18054 whole entry, looked up): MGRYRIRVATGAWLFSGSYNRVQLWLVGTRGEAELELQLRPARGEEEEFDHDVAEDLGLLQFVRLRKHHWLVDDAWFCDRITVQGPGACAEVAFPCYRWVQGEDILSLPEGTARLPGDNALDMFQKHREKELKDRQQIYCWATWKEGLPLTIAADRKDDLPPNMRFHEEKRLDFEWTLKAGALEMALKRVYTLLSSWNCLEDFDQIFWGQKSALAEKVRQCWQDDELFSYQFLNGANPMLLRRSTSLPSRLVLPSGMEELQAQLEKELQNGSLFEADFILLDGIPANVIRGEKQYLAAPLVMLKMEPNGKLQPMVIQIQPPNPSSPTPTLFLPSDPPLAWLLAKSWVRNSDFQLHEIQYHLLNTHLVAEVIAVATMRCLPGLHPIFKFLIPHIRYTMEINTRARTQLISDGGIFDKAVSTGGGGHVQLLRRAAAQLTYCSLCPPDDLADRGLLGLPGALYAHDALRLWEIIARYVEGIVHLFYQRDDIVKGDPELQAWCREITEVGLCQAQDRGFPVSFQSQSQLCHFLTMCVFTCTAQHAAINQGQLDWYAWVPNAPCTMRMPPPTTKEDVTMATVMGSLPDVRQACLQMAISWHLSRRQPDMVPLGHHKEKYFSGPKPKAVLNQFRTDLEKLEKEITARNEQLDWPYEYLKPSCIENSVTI
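Purified human 12hLO at 150 nM in 25 mM Hepes, 0.01% Triton X-100, pH 7.0, preincubated 15 min at room temperature with compound. Reaction started with 40 uM arachidonic acid, 30 min at room temperature. Hydroperoxide measured by Fe-xylenol orange, 573/405 nm absorbance ratio.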
HT1080 IDH1KD tx – qHTS for induction of synthetic lethality in tumor cells producing 2HG: qHTS for the HT-1080-IDH1KD cell line. HT-1080 IDH1 knockdown viability, ATP luminescence, 48 h. Potency, µM (doses to about 46.1 µM), for inactives: at the highest dose activity, negative = toxicity, hits mostly cytotoxic. 360,000 compounds, 2% hits. AID 686971, 2013;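 further: potency means the concentration at half of the fitted maximal effect; 0% = DMSO wells and -100% = cell-free medium wells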
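Luminescent ATP read-out (CellTiter-Glo, 10 min at room temperature) after 48 h compound exposure at 37 °C gave viability of IDH1-knockdown HT-1080 cells. Activity was normalised to DMSO and cell-free wells, then fitted as concentration-response curves.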
* hit, by the source's call; [ ] = remark or other dose. Unless noted, the call rests on the fitted dose curve; in most records, active means well fitted curve in the direction sought with a large enough effect; inconclusive means small, poorly fitted or top-dose-only effect, or another doubt; inactive means no such curve, though single readings can be large; an effect the other way counts as inactive or inconclusive. Unless noted, on the % scale 0 is the no-effect control and ±100 the full control effect.

Screening COC(=O)[C@]12CCCCC=C1N(Cc1ccc3c(c1)OCO3)C(=O)[C@H](CC(=O)N1CCC(c3ccccc3)CC1)C2 returned TDP1 cell noCPT 18µM*, HT1080-NT tox -24%, IL-1B inflam inh -13, TDP1 cell CPT inconclusive, 12-LOX inh -4% and HT1080 IDH1KD tx -13%.
For Cc1ccc(Nc2cc(C)nc(-c3ccccc3)n2)cc1 the results were TDP1 cell noCPT -25%, HT1080-NT tox -8%, IL-1B inflam inh -98*, TDP1 cell CPT inconclusive, 12-LOX inh -9% and HT1080 IDH1KD tx -8%.
Screening O=C(COc1ccccc1F)Nc1ccc(S(=O)(=O)NCc2ccco2)cc1 returned TDP1 cell noCPT 18µM*, HT1080-NT tox 0%, IL-1B inflam inh -2, TDP1 cell CPT inconclusive, 12-LOX inh 22% and HT1080 IDH1KD tx -17%.
Cc1ccccc1N1C(=O)c2cccc3c(N(C)CCO)ccc(c23)C1=O was read as TDP1 cell noCPT -26%, HT1080-NT tox -18%, IL-1B inflam inh inconclusive, TDP1 cell CPT inconclusive, 12-LOX inh inconclusive and HT1080 IDH1KD tx 9%.
`CCOc1c2ccc(C(=O)NCc3ccc(C(F)(F)F)cc3C(F)(F)F)cc2nn1C` gave TDP1 cell noCPT -23%, HT1080-NT tox -15%, IL-1B inflam inh -51*, TDP1 cell CPT -16%, 12-LOX inh -4% and HT1080 IDH1KD tx -28%.
Nc1nccnc1C(=O)NCc1cn(-c2ccccc2)nc1-c1ccccc1 was read as 12-LOX inh -29%.
`O=[N+]([O-])c1c(Nc2cccc(Cl)c2Cl)cc(Cl)c2nonc12` gave 12-LOX inh 16µM*.
CC(=O)CCS(=O)(=O)c1ccc(Oc2ccc(S(=O)(=O)CCC(C)=O)cc2)cc1 was read as TDP1 cell noCPT 8.2µM*, HT1080-NT tox inconclusive, IL-1B inflam inh -75*, TDP1 cell CPT 3.7µM*, 12-LOX inh -3% and HT1080 IDH1KD tx inconclusive.
Screening COc1ccc(OC)c(CCNC(=O)c2ccc(CS(=O)Cc3ccc(Cl)cc3)o2)c1 (stereo not drawn) returned TDP1 cell noCPT inconclusive, HT1080-NT tox -14%, IL-1B inflam inh inconclusive, TDP1 cell CPT 23µM*, 12-LOX inh 11% and HT1080 IDH1KD tx -6%.
Screening O=C(CN1C2=NCCN2c2ccccc21)c1ccc(Br)s1 returned TDP1 cell noCPT inconclusive, HT1080-NT tox -2%, IL-1B inflam inh -18, TDP1 cell CPT 18µM*, 12-LOX inh 2% and HT1080 IDH1KD tx 2%.
`COC(=O)[C@H]1C[C@@]2(n3ccc4ccccc43)c3ccccc3N(S(=O)(=O)c3ccccc3)[C@H]2N1C(=O)CNC1CCCCC1` gave 12-LOX inh -10%.
`Cc1cc(NC(=O)c2ccccc2Cl)sc1C(=O)NC(C)c1ccc(NC(=O)C2CC2)cc1` (stereo not drawn) gave 12-LOX inh -2%.
`CCC(CC)C(=O)N(C)c1c(C)nc2c(OCc3cccc(OC)c3)cccn12` gave TDP1 cell noCPT 21µM*, HT1080-NT tox -19%, IL-1B inflam inh 0, TDP1 cell CPT inconclusive, 12-LOX inh -2% and HT1080 IDH1KD tx -1%.
O=C(CSc1nc2ccccc2s1)c1ccc2c(c1)OCCO2 was read as 12-LOX inh 3%.
CC1(C(=O)NCCc2ccccc2)Cc2c(-c3cccc(C(F)(F)F)c3)ccnc2O1 (stereo not drawn) was read as TDP1 cell noCPT inconclusive, HT1080-NT tox inconclusive, IL-1B inflam inh 56, TDP1 cell CPT inconclusive, 12-LOX inh -11% and HT1080 IDH1KD tx inconclusive.
For O=C(Nc1ccccc1)c1cc(C2CCCCN2S(=O)(=O)Cc2cccc(C(F)(F)F)c2)on1 (stereo not drawn) the results were TDP1 cell noCPT inconclusive, HT1080-NT tox 2%, IL-1B inflam inh -28, TDP1 cell CPT 21µM*, 12-LOX inh 10% and HT1080 IDH1KD tx 21%.
O=C(c1cccc(Cl)c1)N1CCc2nc(-c3ccccc3)nc(-c3ccc(Cl)cc3)c2C1 was read as 12-LOX inh 18%.
Screening CC(C)n1c(O)c(/C=C2\C=NN=C2c2ccccc2)sc1=S returned TDP1 cell noCPT inconclusive, HT1080-NT tox 21µM*, TDP1 cell CPT inconclusive, 12-LOX inh 0% and HT1080 IDH1KD tx 21µM*.
Screening O=C(Nc1cccc2ccccc12)c1ccc([N+](=O)[O-])cc1 returned TDP1 cell noCPT inconclusive, HT1080-NT tox -13%, IL-1B inflam inh -15, TDP1 cell CPT -7%, 12-LOX inh -3% and HT1080 IDH1KD tx -10%.
COc1ccc(CC(=O)N2CNC(=O)C23CCN(C(=O)[C@@H](N)c2ccccc2)CC3)cc1 was read as 12-LOX inh 9%[6.33 µM].
`c1ccc(-c2nnc3n2CCN(CC2CCCCC2)C3)cc1` gave 12-LOX inh 40%[176 µM].
`COc1ccccc1CNC(=O)c1cc(-c2ccccc2)nn1Cc1cc(C)no1` gave TDP1 cell noCPT inconclusive, HT1080-NT tox 0%, IL-1B inflam inh -23, TDP1 cell CPT inconclusive, 12-LOX inh -15% and HT1080 IDH1KD tx 0%.
For CCOc1ccc2[nH]c3ncccc3c(=O)c2c1 the results were TDP1 cell noCPT inconclusive, HT1080-NT tox -16%, IL-1B inflam inh -60*, TDP1 cell CPT 4%, 12-LOX inh -7% and HT1080 IDH1KD tx -13%.
Screening CC(OC(=O)c1ccc([N+](=O)[O-])s1)C(=O)NC1CCCCC1C (stereo not drawn) returned TDP1 cell noCPT inconclusive, HT1080-NT tox -4%, IL-1B inflam inh 11, TDP1 cell CPT 23µM*, 12-LOX inh 368% and HT1080 IDH1KD tx -9%.
For CNC(=O)c1cccn1-c1ccsc1C(=O)OC the results were TDP1 cell noCPT 18µM*, HT1080-NT tox 28%, IL-1B inflam inh -1, TDP1 cell CPT inconclusive, 12-LOX inh 1% and HT1080 IDH1KD tx 16%.

Assay outcomes: PubChem BioAssay, National Center for Advancing Translational Sciences (NCATS)
